Screening results deposited in PubChem by National Center for Advancing Translational Sciences (NCATS).
The list is not random: actives were taken first. Their share in the collection is about 10%.
HEK cytotox – Cytotoxic Profiling in HEK 293 Cell Line of Diverse Libraries Using Quantitative High-Throughput Screening; HEK 293 viability, ATP luminescence (CellTiter-Glo), 48-72 h; Potency, µM (highest dose often 115 µM), hits mostly inhibitors; 94,000 tested, 6.6% active; also: nearly all actives have a fitted effect of over 60% in size
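Viability of HEK 293 cells, plated at 250 cells/well, was judged by cellular ATP after compound treatment for 48 or 72 hr. Luminescence was imaged 10 min after CellTiter-Glo addition at room temperature.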
NIH3T3 tox – Cytotoxic Profiling in NIH 3T3 Cell Line of Diverse Libraries Using Quantitative High-Throughput Screening. Potency, µM (top dose mostly 96.7 µM), usual class: inhibitors. 94,000 tested, 4.3% active. AID 1345082, 2018. NIH 3T3 viability, CellTiter-Glo ATP luminescence, 48-72 h; also: nearly all actives have a fitted effect of over 55% in size
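NIH 3T3 cells at 400 cells/well received 23 nL of compound by pintool and were incubated 48 or 72 h at 37 °C. Viability was read as ATP-coupled CellTiter-Glo luminescence.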
hNpr1 antagonist – Natriuretic polypeptide receptor (hNpr1) antagonism - Primary qHTS; Atrial natriuretic peptide receptor 1 (Homo sapiens), P16066; HEK293 hNpr1 GloSensor cGMP, ANP-stimulated luminescence; Potency, µM (highest dose often 46.3 µM), hits mostly inhibitors; 76,000 tested, 1.6% active; AID 1347048, 2019; calls by dose curve; also: nearly all actives have a fitted effect of over 60% in size
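Compound pre-incubated 30 min at room temperature on GloSensor-loaded HEK293 cells stably carrying hNpr1 and the pGS-40F cGMP biosensor. Stimulation uses hNppA at 0.1 nM final; luminescence is taken at baseline and 20 min post-agonist.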
GPT2 inhibitor – Primary qHTS assay for inhibitors of Glutamate pyruvate transaminase 2 (GPT2); 100,000 tested, 0.25% active; Recombinant GPT2, coupled pyruvate oxidase/HRP Amplex Red fluorescence; Alanine aminotransferase 2 (Homo sapiens), Q8TD30; Potency, µM (top dose mostly 57.7 µM), usual class: inhibitors; also: nearly all actives have a fitted effect of over 60% in size
Target sequence (Q8TD30 whole entry, looked up): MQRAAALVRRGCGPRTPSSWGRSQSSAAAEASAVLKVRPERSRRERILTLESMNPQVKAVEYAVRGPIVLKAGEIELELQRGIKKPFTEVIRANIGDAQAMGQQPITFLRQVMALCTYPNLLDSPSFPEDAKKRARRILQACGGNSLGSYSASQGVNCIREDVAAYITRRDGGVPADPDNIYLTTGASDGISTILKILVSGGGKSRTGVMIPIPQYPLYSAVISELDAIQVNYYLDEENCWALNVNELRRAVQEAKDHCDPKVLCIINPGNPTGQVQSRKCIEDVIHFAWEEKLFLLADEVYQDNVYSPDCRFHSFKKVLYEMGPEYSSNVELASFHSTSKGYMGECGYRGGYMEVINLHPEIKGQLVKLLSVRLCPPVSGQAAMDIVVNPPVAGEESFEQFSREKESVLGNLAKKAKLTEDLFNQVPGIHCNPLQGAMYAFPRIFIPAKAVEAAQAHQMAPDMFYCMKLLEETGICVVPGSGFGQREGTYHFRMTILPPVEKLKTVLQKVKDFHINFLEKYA
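GPT2 10ng/uL, a-KG 250uM, L-Ala 2mM, HEPES pH7.5 + 0.0001% Tween; 30 min RT. Then Amplex mix (PO/HRP/ThPP), 30 min RT dark, fluorescence. AOA 50uM used as positive control.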
Luciferase inh – Firefly luciferase inhibition profiling of diverse chemical library using quantitative high-throughput screening; purified P. pyralis luciferase, luminescence, biochemical; Luciferin 4-monooxygenase (Photinus pyralis), P08659; Potency, µM (series often up to 115 µM), most hits filed as inhibitors; 76,000 tested, 2.5% active; also: nearly all actives have a fitted effect of over 65% in size
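Purified 10nM P. pyralis luciferase with 10uM D-luciferin and 10uM ATP in 50mM Tris acetate pH 7.5, 10mM Mg acetate, 0.01% Tween-20, 0.05% BSA. qHTS titration; luminescence read by CCD imager.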
NPR1 antag cnf – Natriuretic polypeptide receptor (hNpr1) antagonism - Confirmation | Potency, µM (highest dose often 57.6 µM), usual class: inhibitors | 1,400 tested, 76% active | HEK293 hNpr1 cGMP GloSensor luminescence, ANP-stimulated | shares compounds with hNpr1 antagonist; calls by dose curve; also: nearly all actives have a fitted effect of over 70% in size
Npr2 selectivity – Natriuretic polypeptide receptor (hNpr2) antagonism - Subtype selectivity assay. AID 1347046, 2019. Potency, µM (top dose mostly 57.6 µM), usual class: inhibitors. 1,400 tested, 67% active. shares compounds with hNpr1 antagonist. HEK293 hNpr2 GloSensor cGMP luminescence, CNP-stimulated; calls by dose curve; also: nearly all actives have a fitted effect of over 70% in size
FLuc counter – Natriuretic polypeptide receptor (hNpr1) antagonism - Confirmation firefly luciferase (FLuc) inhibition counterscreen. AID 1347047, 2019. Potency, µM (highest dose often 57.6 µM), actives largely listed as inhibitors. 1,400 tested, 0.7% active. shares compounds with hNpr1 antagonist. purified FLuc enzyme, luminescence, Km substrate
GloSensor cGMP – Natriuretic polypeptide receptor (hNpr1) antagonism - Counterscreen GloSensor control cell line; shares compounds with hNpr1 antagonist; HEK293 GloSensor cGMP, SNP-stimulated, luminescence; Potency, µM (top dose mostly 57.6 µM), usual class: inhibitors; 1,400 tested, 69% active; AID 1347051, 2019; calls by dose curve; also: nearly all actives have a fitted effect of over 70% in size
Each line names hits and unclear results; the compound was inactive in the other large screens (follow-up assays come after a bar, where shown). Unless noted, calls follow the shape of the dose curve; as a rule, active = well fitted curve in the direction sought with a large enough effect; inconclusive = small, poorly fitted or top-dose-only effect, or another doubt; inactive = no such curve, though single readings can be large; an effect the other way counts as inactive or inconclusive.

CCN(Cc1ccncc1)C(=O)CC(c1ccccc1)c1ccc2c(c1)OCO2 (stereo unspecified)	HEK cytotox inconclusive, hNpr1 antagonist inconclusive, GPT2 inhibitor inconclusive | NPR1 antag cnf inconclusive | Npr2 selectivity 14µM | FLuc counter inactive | GloSensor cGMP inactive
O=C1COc2ccc(NCCc3ccccn3)nc2CN1Cc1ccc(C(F)(F)F)cc1	HEK cytotox inconclusive, NIH3T3 tox inconclusive, hNpr1 antagonist inconclusive | NPR1 antag cnf inconclusive | Npr2 selectivity inconclusive | FLuc counter inactive | GloSensor cGMP inconclusive
O=C(C1CC1)N1CCC(c2nn(-c3ccc(Cl)cc3)c(=O)[nH]2)CC1	none
Cc1noc(C)c1C(=O)N1CCCn2ccnc2C1C(C)C (stereo unspecified)	none
COc1cccc(NC(=O)CN2C(=O)NC(c3ccc(C)cc3)C3=C2COC3=O)c1 (stereo unspecified)	HEK cytotox inconclusive, NIH3T3 tox inconclusive
Cc1ccc(OCCC2CCN(C(=O)CCCC(=O)n3nc(C)c4ccccc43)C2)cc1 (stereo unspecified)	HEK cytotox 40µM, NIH3T3 tox inconclusive, hNpr1 antagonist 10µM | NPR1 antag cnf 11µM | Npr2 selectivity 14µM | FLuc counter inactive | GloSensor cGMP 11µM
COc1ccc(C2Cn3nnc(C(=O)N4CCN(C(=O)Cc5ccccc5Cl)CC4)c3CO2)cc1 (stereo unspecified)	HEK cytotox inconclusive, hNpr1 antagonist inconclusive | NPR1 antag cnf 12µM | Npr2 selectivity 15µM | FLuc counter inactive | GloSensor cGMP 11µM
COCc1cc(N2CCc3onc(-c4cccc5ccccc45)c3C2)ncn1	HEK cytotox 35µM, NIH3T3 tox inconclusive, hNpr1 antagonist 13µM | NPR1 antag cnf 22µM | Npr2 selectivity inconclusive | FLuc counter inactive | GloSensor cGMP 24µM
O=C(c1cc(F)ccc1F)N1CCN(c2cc(-c3ccc(Cl)cc3)[nH]n2)CC1	HEK cytotox 35.5µM, NIH3T3 tox 28.2µM, hNpr1 antagonist inconclusive | NPR1 antag cnf 27.3µM | Npr2 selectivity 24.3µM | FLuc counter inactive | GloSensor cGMP 30.6µM
COc1cc(NC(=O)Cn2ccn3nc(-c4ccccc4)c(CO)c3c2=O)cc(OC)c1	none
O=C(Cc1ccc(F)cc1)N1CCC2(CC1)CC(N(Cc1ccccc1)C1CC1)CCO2 (stereo unspecified)	HEK cytotox inconclusive, NIH3T3 tox inconclusive, hNpr1 antagonist inconclusive
CN(Cc1ccc(F)cc1)c1ccc2ncc(Nc3ccnc(N4CCOCC4)c3)n2n1	HEK cytotox inconclusive, NIH3T3 tox inconclusive, hNpr1 antagonist 10µM | NPR1 antag cnf 25µM | Npr2 selectivity 16µM | FLuc counter inactive | GloSensor cGMP 18µM
CC(=O)Nc1ccc(S(=O)(=O)N[C@H]2CO[C@H]3[C@@H]2OC[C@H]3OC(=O)Nc2ccc(Oc3ccccc3)cc2)cc1	HEK cytotox inconclusive, NIH3T3 tox inconclusive, hNpr1 antagonist 11µM, GPT2 inhibitor inconclusive | NPR1 antag cnf 12µM | Npr2 selectivity 17µM | FLuc counter inconclusive | GloSensor cGMP 12µM
COc1ccc(-n2nc(C)c([C@H]3C=C[C@@H](OC(=O)N[C@H](C)c4ccccc4)C3)c2C)cc1	HEK cytotox 14.1µM, NIH3T3 tox inconclusive, hNpr1 antagonist 11.2µM | NPR1 antag cnf 9.94µM | Npr2 selectivity 12.5µM | FLuc counter inactive | GloSensor cGMP 8.86µM
COc1ccc(C(=O)N2CCn3c(nn(-c4ccc(Cl)cc4)c3=O)C2)cc1	none (no result: hNpr1 antagonist, Luciferase inh) | NPR1 antag cnf inconclusive | Npr2 selectivity 22µM | FLuc counter inactive | GloSensor cGMP 27µM
O=C(Nc1ccc(F)c(Cl)c1)C1=NO[C@@H]2CN(Cc3cccnc3)C[C@H]12	HEK cytotox inconclusive, NIH3T3 tox inconclusive, hNpr1 antagonist 28µM | NPR1 antag cnf 35µM | Npr2 selectivity 35µM | FLuc counter inactive | GloSensor cGMP 31µM
O=C(O)c1ccc(CN2C[C@@H]3OCC(=O)N(Cc4cccnc4)[C@@H]3C2)cc1	GPT2 inhibitor inconclusive
CCc1[nH]c2c(CNC(=O)c3c(C)cc(C)n(C)c3=O)cc(F)cc2c1C	none
CC1=NS(=O)(=O)N(C)C=C1C(=O)OCc1nc(-c2ccc(F)cc2)no1	HEK cytotox inconclusive, hNpr1 antagonist 11µM | NPR1 antag cnf 22µM | Npr2 selectivity 22µM | FLuc counter inactive | GloSensor cGMP 22µM
C#CCNC(=O)c1nc(-c2ccc(Cl)cc2Cl)c2ccccn12	HEK cytotox inconclusive, NIH3T3 tox inconclusive (no result: hNpr1 antagonist, Luciferase inh)
Cc1cnc(-c2cccnc2)n1C1CCCN(C(=O)C2(c3ccccc3)CC2)C1 (stereo unspecified)	none
O=C(N[C@H](c1ccccn1)C1CC(O)C1)C1(c2ccc(Cl)cc2)CCC1 (stereo partly specified)	HEK cytotox inconclusive, hNpr1 antagonist inconclusive | NPR1 antag cnf inconclusive | Npr2 selectivity 19µM | FLuc counter inactive | GloSensor cGMP inactive
CC(Cc1cc2c(c(C(N)=O)c1)N(CCCO)CC2)NCCOc1ccccc1OCC(F)(F)F (stereo unspecified)	none (no result: HEK cytotox, NIH3T3 tox, hNpr1 antagonist, Luciferase inh)
O=C(NC1CCN(Cc2cccc(-c3cccs3)c2)CC1)c1ccc(F)cc1	HEK cytotox inconclusive, NIH3T3 tox inconclusive (no result: hNpr1 antagonist, Luciferase inh)
CCCCNC(=O)C1CCN(C(=O)c2nnn3c2COC(c2ccc(OC)cc2)C3)CC1 (stereo unspecified)	none
Cc1cn2nc(C(=O)NC3CCCCC3)cc2c(N2CCCC2)n1	none
O=C(CCN1CCCCO1)N1CCCn2nc(C(O)C3CCC3)cc2C1 (stereo unspecified)	GPT2 inhibitor inconclusive
Cc1cc(CC(=O)N2C[C@@H](COCC3CC3)[C@H](c3ccncc3)C2)on1	none
O=C1COCC2(CN1)CN(c1ccc(Oc3ccccc3)cc1)C2	HEK cytotox inconclusive, NIH3T3 tox inconclusive, hNpr1 antagonist 7.1µM | NPR1 antag cnf 11µM | Npr2 selectivity 9.9µM | FLuc counter inactive | GloSensor cGMP 9.9µM
